# Measured values from PubChem BioAssay (EPA / NIEHS).
# Results filed as inconclusive are left out. The source made the active and inactive calls. The calls were made as follows: active = hit-call score of the fitted dose curve at least 0.9, where 1 is the maximum; inconclusive = response in the unintended direction; inactive = score below 0.9.
# Target: rat Peripheral-type Benzodiazepine Receptor (PBR), Tspo (gene 24230) (UniProt P16257)
# Assay: NVS_MP_rPBR: NovaScreen (NVS) Membrane Protein Assay for rat Peripheral-type Benzodiazepine Receptor (PBR) (AID 2283335)
# Method in brief: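 Competitive displacement of specific radioligand from rat kidney membrane PBR, read by filtration and scintillation after 1 h. Compounds first tested at 25 uM in duplicate, then in concentration series; signal loss relative to DMSO.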
# Sequence of rat Peripheral-type Benzodiazepine Receptor (PBR), Tspo (gene 24230) (P16257 whole entry, looked up): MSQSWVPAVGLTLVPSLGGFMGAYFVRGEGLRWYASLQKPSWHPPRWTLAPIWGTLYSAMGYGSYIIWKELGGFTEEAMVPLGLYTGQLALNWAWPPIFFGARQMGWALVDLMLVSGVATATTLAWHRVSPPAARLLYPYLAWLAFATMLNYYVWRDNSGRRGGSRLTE
Compound,outcome,AC50
CS(=O)(=O)OCCCCOS(C)(=O)=O,inactive,–
CCOc1ccc(N=Nc2ccc(C=Cc3ccc(N=Nc4ccc(OCC)cc4)cc3S(=O)(=O)O)c(S(=O)(=O)O)c2)cc1,–,5.82 µM (active)
Cc1ccc(S(=O)(=O)Oc2ccc(N=Nc3ccc(-c4ccc(N=Nc5c(O)ccc6cc(S(=O)(=O)O)cc(S(=O)(=O)O)c56)c(C)c4)cc3C)cc2)cc1,–,0.118 µM (active)
Cc1cc(=O)oc2cc(N(C)C)ccc12,–,25 µM (active)
CCCCC(CC)COC(C)=O (stereo not drawn),inactive,–
CCCCN(CCCC)C(=O)N(CCCC)CCCC,–,10.4 µM (active)
CN(C)C(=S)SC(=S)N(C)C,inactive,–
C=CC(=O)OCCCC,inactive,–
O=C1OC[C@H](Cc2cccc(O)c2)[C@H]1Cc1cccc(O)c1,–,5.43 µM (active)
COc1ccc(N=Nc2cc(C)c(N=Nc3ccc(S(=O)(=O)O)cc3)cc2OC)cc1,–,0.0418 µM (active)
Nc1ccc2cc(S(=O)(=O)O)cc(O)c2c1N=Nc1ccccc1C(F)(F)F,–,5.02 µM (active)
CCCCC(CC)COC(=O)c1ccc(O)cc1 (stereo not drawn),–,1.23 µM (active)
c1ccc(Oc2ccccc2)cc1,inactive,–
CCCCCCCCCCCCCCCC(=O)OC/C=C(C)/C=C/C=C(C)/C=C/C1=C(C)CCCC1(C)C,inactive,–
CN(C)C(=O)Nc1ccc(Oc2ccc(Cl)cc2)cc1,–,5.74 µM (active)

# Test system: not listed separately
# Assay: NVS_IC_rCaBTZCHL: NovaScreen (NVS) Ion Channel Assay for Calcium Channel, Type L, Benzothiazepine Site (CaBTZCHL) (AID 2283337)
# Method in brief: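 Rat cortical membrane preparation incubated 1.5 h with compound and benzothiazepine-site radioligand; loss of filter-bound counts versus DMSO marks displacement. Initial duplicate testing at 25 uM, actives followed up in concentration series.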
Compound,AC50,outcome
CC(C)(C)CC(C)(C)c1ccc(OCCOCC[N+](C)(C)Cc2ccccc2)cc1,2.81 µM (active),–
CN(c1nccc(=O)[nH]1)C1CCN(c2nc3ccccc3n2Cc2ccc(F)cc2)CC1,–,inactive
c1ccc(Oc2ccccc2)cc1,–,inactive
CCCCOC(=O)CCCCCCCC(=O)OCCCC,–,inactive
COc1ccc(CCN2CCC(Nc3nc4ccccc4n3Cc3ccc(F)cc3)CC2)cc1,2.18 µM (active),–

# Target: chimpanzee Androgen Receptor (AR), AR (gene 747460) (UniProt O97775)
# Sequence (O97775 whole entry, looked up): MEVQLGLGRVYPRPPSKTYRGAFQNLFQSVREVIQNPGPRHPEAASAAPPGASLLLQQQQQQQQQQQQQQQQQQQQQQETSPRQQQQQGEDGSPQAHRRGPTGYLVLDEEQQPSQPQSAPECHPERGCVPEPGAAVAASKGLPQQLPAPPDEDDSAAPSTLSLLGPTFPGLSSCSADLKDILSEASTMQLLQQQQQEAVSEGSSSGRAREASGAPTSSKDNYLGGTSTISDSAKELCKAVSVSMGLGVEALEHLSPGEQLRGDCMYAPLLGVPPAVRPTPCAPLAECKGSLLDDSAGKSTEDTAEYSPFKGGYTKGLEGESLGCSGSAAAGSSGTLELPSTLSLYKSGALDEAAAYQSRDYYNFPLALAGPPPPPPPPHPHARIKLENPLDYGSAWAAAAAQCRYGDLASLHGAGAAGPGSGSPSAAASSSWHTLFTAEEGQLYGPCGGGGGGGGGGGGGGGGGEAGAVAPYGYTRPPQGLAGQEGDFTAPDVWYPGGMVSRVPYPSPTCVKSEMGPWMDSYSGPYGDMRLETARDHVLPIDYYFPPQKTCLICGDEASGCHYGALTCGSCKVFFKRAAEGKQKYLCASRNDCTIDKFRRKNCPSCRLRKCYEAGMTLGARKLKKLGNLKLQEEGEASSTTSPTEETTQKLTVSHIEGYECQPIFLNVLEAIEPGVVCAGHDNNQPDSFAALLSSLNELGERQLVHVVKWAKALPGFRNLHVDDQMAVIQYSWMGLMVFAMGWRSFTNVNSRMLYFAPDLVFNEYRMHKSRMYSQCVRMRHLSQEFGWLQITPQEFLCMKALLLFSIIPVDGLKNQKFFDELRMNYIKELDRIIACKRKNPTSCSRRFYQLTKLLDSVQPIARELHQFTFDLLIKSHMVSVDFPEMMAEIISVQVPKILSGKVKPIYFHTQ
# Assay: NVS_NR_cAR: NovaScreen (NVS) Nuclear Receptor Binding Assay for chimpanzee Androgen Receptor (AR) (AID 2283346);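 also: radioligand displacement from AR measured by scintillation counting in a cell-free assay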
# Method in brief: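 Cell-free radioligand displacement using receptor protein extracted from Sf9/Sf21 cells; bound radioligand measured by scintillation counting 72 hours after chemical dosing. Loss of signal versus DMSO baseline indicates binding; primary screen single-concentration in duplicate at 25 uM, actives followed in concentration series.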
Compound,AC50,outcome
CCOc1ccc(N=Nc2ccc(C=Cc3ccc(N=Nc4ccc(OCC)cc4)cc3S(=O)(=O)O)c(S(=O)(=O)O)c2)cc1,17.7 µM (active),–
Cc1ccc(S(=O)(=O)Oc2ccc(N=Nc3ccc(-c4ccc(N=Nc5c(O)ccc6cc(S(=O)(=O)O)cc(S(=O)(=O)O)c56)c(C)c4)cc3C)cc2)cc1,5.44 µM (active),–
Cc1cc(=O)oc2cc(N(C)C)ccc12,6.8 µM (active),–
CCOC(=O)c1ccc(N)cc1,–,inactive
Oc1c(Cl)cc(Cl)c(Cl)c1Cc1c(O)c(Cl)cc(Cl)c1Cl,5 µM (active),–
C=C(C)[C@H]1CC=C(C)C(=O)C1,–,inactive
CN1CCOCC1,–,inactive
O=CCc1ccccc1,–,inactive
O=C1OC[C@H](Cc2cccc(O)c2)[C@H]1Cc1cccc(O)c1,4.16 µM (active),–
COc1ccc(N=Nc2cc(C)c(N=Nc3ccc(S(=O)(=O)O)cc3)cc2OC)cc1,25 µM (active),–
COc1ccc(OC)c(N=Nc2c(O)ccc3ccccc23)c1,2.85 µM (active),–
CCc1cc(C(C)(C)C)c(O)c(C(C)(C)C)c1,–,inactive

# Target: Estrogen receptor beta (Homo sapiens) (UniProt Q92731)
# Sequence (Q92731 whole entry, looked up): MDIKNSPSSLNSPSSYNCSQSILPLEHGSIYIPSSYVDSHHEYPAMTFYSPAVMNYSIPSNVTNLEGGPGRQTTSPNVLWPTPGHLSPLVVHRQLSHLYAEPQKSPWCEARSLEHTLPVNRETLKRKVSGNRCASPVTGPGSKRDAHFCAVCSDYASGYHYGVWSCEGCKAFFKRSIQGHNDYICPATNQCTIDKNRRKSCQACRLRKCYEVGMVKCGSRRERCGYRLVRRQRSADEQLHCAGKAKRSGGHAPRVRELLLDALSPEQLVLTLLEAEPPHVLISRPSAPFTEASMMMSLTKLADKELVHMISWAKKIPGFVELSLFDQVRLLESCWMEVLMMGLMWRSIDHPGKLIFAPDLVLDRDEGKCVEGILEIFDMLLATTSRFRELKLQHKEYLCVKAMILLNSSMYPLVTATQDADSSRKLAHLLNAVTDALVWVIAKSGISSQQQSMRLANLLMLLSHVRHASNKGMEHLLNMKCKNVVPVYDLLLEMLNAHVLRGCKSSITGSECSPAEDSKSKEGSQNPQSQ
# Assay: OT_ER_ERbERb_0480: Odyssey Thera (OT) 8-hour HEK293T Protein-Complementation Assay for Estrogen Receptor-beta/-beta Homodimer (AID 2283357);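 also: active means signal gain over DMSO baseline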
# Method in brief: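 Fluorescence gain from complemented reporter fragments on ER-beta LBD homodimer in HEK293T was quantified against DMSO controls after 8 h treatment, fixation in 4% formaldehyde and Draq5 staining.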
Compound,outcome,AC50
CCCCCCCCCCCC(=O)OCC(O)CO (stereo not drawn),inactive,–
Nc1ccc2cc(S(=O)(=O)O)cc(O)c2c1N=Nc1ccccc1C(F)(F)F,inactive,–
CCCCC(CC)COC(=O)c1ccc(O)cc1 (stereo not drawn),–,0.91 µM (active)
c1ccc(Oc2ccccc2)cc1,inactive,–
CCCCOC(=O)CCCCCCCC(=O)OCCCC,inactive,–

# Target: human Peroxisome Proliferator-activated Receptor alpha (PPARa), PPARA (gene 5465) (UniProt Q07869)
# Sequence (Q07869 whole entry, looked up): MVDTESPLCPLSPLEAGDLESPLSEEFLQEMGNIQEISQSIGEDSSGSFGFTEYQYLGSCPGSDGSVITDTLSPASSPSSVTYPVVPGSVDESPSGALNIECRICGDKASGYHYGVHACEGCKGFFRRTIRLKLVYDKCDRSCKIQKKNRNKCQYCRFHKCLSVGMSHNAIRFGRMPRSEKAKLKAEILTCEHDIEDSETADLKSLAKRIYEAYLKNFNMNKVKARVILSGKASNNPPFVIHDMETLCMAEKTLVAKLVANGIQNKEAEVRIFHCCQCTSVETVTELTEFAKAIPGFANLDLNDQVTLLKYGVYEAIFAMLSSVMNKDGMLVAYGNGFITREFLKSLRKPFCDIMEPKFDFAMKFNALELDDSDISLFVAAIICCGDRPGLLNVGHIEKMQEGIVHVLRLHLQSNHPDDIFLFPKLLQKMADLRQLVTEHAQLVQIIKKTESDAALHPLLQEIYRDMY
# Assay: NVS_NR_hPPARa: NovaScreen (NVS) Nuclear Receptor Binding Assay for human Peroxisome Proliferator-activated Receptor alpha (PPARa) (AID 2283359);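 also: activity means loss of TR-FRET signal versus DMSO baseline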
# Method in brief: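 One-hour incubation, cell-free extracted protein, TR-FRET binding readout; signal loss vs DMSO scored. Screen: 25 uM duplicates, confirmatory dose series for actives.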
Compound,AC50,outcome
CCOc1ccc(N=Nc2ccc(C=Cc3ccc(N=Nc4ccc(OCC)cc4)cc3S(=O)(=O)O)c(S(=O)(=O)O)c2)cc1,9.11 µM (active),–
Cc1ccc(S(=O)(=O)Oc2ccc(N=Nc3ccc(-c4ccc(N=Nc5c(O)ccc6cc(S(=O)(=O)O)cc(S(=O)(=O)O)c56)c(C)c4)cc3C)cc2)cc1,–,inactive
Nc1ccc2cc(S(=O)(=O)O)cc(O)c2c1N=Nc1ccccc1C(F)(F)F,0.155 µM (active),–
CCCCC(CC)COC(=O)c1ccc(O)cc1 (stereo not drawn),–,inactive

# Target: PGR (gene 5241) (UniProt P06401)
# Sequence (P06401 whole entry, looked up): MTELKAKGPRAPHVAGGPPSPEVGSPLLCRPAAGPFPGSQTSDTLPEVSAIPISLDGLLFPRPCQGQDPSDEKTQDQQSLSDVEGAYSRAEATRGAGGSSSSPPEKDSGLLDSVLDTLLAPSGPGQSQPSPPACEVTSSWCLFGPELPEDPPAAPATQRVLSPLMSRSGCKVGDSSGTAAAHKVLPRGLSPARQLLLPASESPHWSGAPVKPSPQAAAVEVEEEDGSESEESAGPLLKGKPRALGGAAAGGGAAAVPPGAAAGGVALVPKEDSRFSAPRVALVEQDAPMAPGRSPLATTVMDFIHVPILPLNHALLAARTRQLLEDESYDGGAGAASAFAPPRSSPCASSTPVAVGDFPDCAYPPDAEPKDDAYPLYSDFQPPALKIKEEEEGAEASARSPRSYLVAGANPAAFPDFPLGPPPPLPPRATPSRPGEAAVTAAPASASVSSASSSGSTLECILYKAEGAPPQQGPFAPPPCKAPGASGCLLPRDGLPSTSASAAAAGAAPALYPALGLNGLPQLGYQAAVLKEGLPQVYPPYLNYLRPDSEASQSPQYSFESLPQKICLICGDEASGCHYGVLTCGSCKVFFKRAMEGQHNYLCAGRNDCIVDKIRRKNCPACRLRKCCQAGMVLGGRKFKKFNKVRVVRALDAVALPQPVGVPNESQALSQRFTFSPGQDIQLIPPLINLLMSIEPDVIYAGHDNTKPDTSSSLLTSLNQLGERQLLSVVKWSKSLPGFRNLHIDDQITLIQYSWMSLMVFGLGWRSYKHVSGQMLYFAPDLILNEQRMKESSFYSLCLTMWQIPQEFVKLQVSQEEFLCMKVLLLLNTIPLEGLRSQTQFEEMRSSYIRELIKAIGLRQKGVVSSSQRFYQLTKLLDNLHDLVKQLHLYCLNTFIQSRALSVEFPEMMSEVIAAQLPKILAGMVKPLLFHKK
# Assay: NVS_NR_hPR: NovaScreen (NVS) Nuclear Receptor Binding Assay for human Progestron Receptor (PR) (AID 2283360)
# Method in brief: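 Cell-free radioligand binding using receptor protein extracted from T47D cells, read by scintillation counting 18 hours after dosing. Loss of signal relative to DMSO baseline indicates displacement; primary screen single concentration 25 uM in duplicate, actives followed in concentration series.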
row,Compound,outcome
1,Oc1c(Cl)cc(Cl)c(Cl)c1Cc1c(O)c(Cl)cc(Cl)c1Cl,inactive
2,CN(c1nccc(=O)[nH]1)C1CCN(c2nc3ccccc3n2Cc2ccc(F)cc2)CC1,inactive
3,COc1ccc(CCN2CCC(Nc3nc4ccccc4n3Cc3ccc(F)cc3)CC2)cc1,inactive

# Target: human Thyroid Receptor Alpha (TRa), THRA (gene 7067) (UniProt P10827)
# Sequence (P10827 whole entry, looked up): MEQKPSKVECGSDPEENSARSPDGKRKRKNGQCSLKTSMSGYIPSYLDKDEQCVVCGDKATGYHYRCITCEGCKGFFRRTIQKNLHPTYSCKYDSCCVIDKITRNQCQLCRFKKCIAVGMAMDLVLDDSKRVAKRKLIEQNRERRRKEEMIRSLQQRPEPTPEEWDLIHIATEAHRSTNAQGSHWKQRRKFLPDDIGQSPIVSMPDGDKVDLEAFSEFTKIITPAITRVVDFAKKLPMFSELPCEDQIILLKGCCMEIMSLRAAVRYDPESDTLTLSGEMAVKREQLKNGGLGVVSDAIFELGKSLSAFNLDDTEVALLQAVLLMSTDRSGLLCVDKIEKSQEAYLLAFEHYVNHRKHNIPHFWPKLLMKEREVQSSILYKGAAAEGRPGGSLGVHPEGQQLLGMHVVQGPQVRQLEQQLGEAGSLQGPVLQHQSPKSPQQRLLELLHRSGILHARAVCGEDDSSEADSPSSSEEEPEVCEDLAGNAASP
# Assay: NVS_NR_hTRa_Antagonist: NovaScreen (NVS) Nuclear Receptor Binding Assay for human Thyroid Receptor Alpha Antagonism (TRa) (AID 2283362);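 also: activity is loss of signal relative to DMSO baseline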
# Method in brief: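 Cell-free binding assay on extracted receptor protein, read 1 h after chemical dosing by AlphaLISA chemiluminescence; loss of signal relative to DMSO baseline marks antagonism. Primary screen ran in duplicate at 25 uM, with concentration series for actives.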
row,Compound,AC50
1,CCOc1ccc(N=Nc2ccc(C=Cc3ccc(N=Nc4ccc(OCC)cc4)cc3S(=O)(=O)O)c(S(=O)(=O)O)c2)cc1,14.1 µM (active)
2,Cc1ccc(S(=O)(=O)Oc2ccc(N=Nc3ccc(-c4ccc(N=Nc5c(O)ccc6cc(S(=O)(=O)O)cc(S(=O)(=O)O)c56)c(C)c4)cc3C)cc2)cc1,3.09 µM (active)
3,Nc1ccc2cc(S(=O)(=O)O)cc(O)c2c1N=Nc1ccccc1C(F)(F)F,20 µM (active)

# Target: Glucocorticoid receptor (Homo sapiens) (UniProt P04150)
# Sequence (P04150 whole entry, looked up): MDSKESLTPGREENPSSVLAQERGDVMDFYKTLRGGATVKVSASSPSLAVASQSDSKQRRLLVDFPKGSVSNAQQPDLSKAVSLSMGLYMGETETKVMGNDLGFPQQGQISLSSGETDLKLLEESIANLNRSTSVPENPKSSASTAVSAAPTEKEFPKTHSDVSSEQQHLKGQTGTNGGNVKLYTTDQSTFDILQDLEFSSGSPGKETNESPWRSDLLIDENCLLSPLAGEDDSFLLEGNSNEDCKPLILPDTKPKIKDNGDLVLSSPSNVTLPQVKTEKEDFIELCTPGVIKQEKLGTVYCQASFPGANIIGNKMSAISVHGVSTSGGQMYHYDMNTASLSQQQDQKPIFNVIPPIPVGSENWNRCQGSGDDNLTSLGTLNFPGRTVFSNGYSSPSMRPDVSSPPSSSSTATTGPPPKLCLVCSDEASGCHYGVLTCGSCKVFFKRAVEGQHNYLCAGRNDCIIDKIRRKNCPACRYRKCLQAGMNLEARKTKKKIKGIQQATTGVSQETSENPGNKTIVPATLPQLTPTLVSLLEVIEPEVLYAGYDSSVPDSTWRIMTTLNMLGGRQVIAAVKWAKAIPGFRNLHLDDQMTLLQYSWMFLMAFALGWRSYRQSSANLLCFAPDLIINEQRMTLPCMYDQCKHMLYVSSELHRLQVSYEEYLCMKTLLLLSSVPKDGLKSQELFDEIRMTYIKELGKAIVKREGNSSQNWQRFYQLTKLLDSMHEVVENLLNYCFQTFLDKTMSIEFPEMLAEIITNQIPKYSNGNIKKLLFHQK
# Assay: NVS_NR_hGR: NovaScreen (NVS) Nuclear Receptor Binding Assay for human Glucocorticoid Receptor (GR) (AID 2283363);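 also: activity is loss of specific radioligand binding signal relative to DMSO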
# Method in brief: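 Single-readout cell-free binding: radioligand plus extracted receptor, 16-hour dosing, filter radiodetection; 25 uM duplicate primary, concentration series secondary.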
row,Compound,AC50
1,CCOc1ccc(N=Nc2ccc(C=Cc3ccc(N=Nc4ccc(OCC)cc4)cc3S(=O)(=O)O)c(S(=O)(=O)O)c2)cc1,3.4 µM (active)
2,Cc1ccc(S(=O)(=O)Oc2ccc(N=Nc3ccc(-c4ccc(N=Nc5c(O)ccc6cc(S(=O)(=O)O)cc(S(=O)(=O)O)c56)c(C)c4)cc3C)cc2)cc1,0.548 µM (active)
3,Oc1c(Cl)cc(Cl)c(Cl)c1Cc1c(O)c(Cl)cc(Cl)c1Cl,4.34 µM (active)
4,COc1ccc(N=Nc2cc(C)c(N=Nc3ccc(S(=O)(=O)O)cc3)cc2OC)cc1,1.91 µM (active)
5,Nc1ccc2cc(S(=O)(=O)O)cc(O)c2c1N=Nc1ccccc1C(F)(F)F,5.65 µM (active)
6,CCCCC(CC)COC(=O)c1ccc(O)cc1 (stereo not drawn),3.11 µM (active)
